# Compound activity as filed in PubChem.
# C2C12 statin = protects C2C12 myotubes from simvastatin toxicity; ATP luminescence, 48 h; scaled: DMSO 0, geranylgeraniol control 100; rescue of ATP level, % at 7.49 µM; actives 0.78% (n = 330,000);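 active means mean ATP rescue above about 67%, or every replicate alone reaching that limit, limit read from the data, passing the limit was not always enough; inconclusive means no clear call, values can overlap the other calls; inactive means mean under the limit and some replicate under it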;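 further: myotubes were challenged with 10 µM simvastatin during compound exposure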
# esBAF inh = blocks esBAF chromatin remodeling in mouse ES cells; Bmi1-luciferase knock-in reporter, 24 h; 100% = twice the neutral-well signal; reporter increase, % at 12.5 µM; actives 2% (n = 350,000); in the data active means activation above about 40%; inconclusive means no clear call, values can overlap the other calls;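 further: 0% = median of the plate's neutral control wells and 100% = double that signal; a rise in the Bmi1 reporter signal indicates esBAF inhibition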
# GAA850 FXN act = frataxin GAA850 promoter activation. HEK293 lucGAA850 FXN promoter luciferase reporter, 24 h; percent of 10 µM SAHA response. activation, % at 6 µM. actives 0.56% (n = 360,000). AID 540364;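 active means activation above the average of all compounds screened plus 3 SD, cutoff fixed separately per campaign, cut at about 7.5% in these data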;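 further: 0% = DMSO wells and 100% = 10 µM SAHA wells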
# Wnt bcat act = activates Wnt/beta-catenin signaling in a reporter cell assay | activator, plate reader | activation, % at 9.35 µM | actives 1.2% (n = 300,000) | AID 743398; in the data active means activation above about 30%, passing the limit was not always enough; inconclusive means no clear call, values can overlap the other calls;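 further: 0% = neutral control wells and 100% = positive control wells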
# MITF act = increases MITF-driven TRPM1 promoter luciferase signal; activation, % at 12.5 µM; actives 0.75% (n = 300,000); SK-MEL-5 TRPM1-promoter luciferase, 24 h; % of positive control, neutral wells = 0;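 active means mean activation of at least 80% with every replicate also reaching 80%; inconclusive means mean reaches 80% but some replicate falls short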;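 further: 0% = neutral control wells and 100% = parthenolide positive control wells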
# GAA30 counter = activates GAA30 frataxin promoter, counter-screen for GAA850 activators; HEK293 lucGAA30 FXN promoter luciferase, 24 h; DMSO = 0%, 5 µM ipriflavone = 100%; shares compounds with GAA850 FXN act; AID 588350; activation, % at 6 µM; actives 66% (n = 1,900);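 active means mean activation above the mean of solvent-only control wells plus 3 SD, cut at about 22% in these data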;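 further: counterscreen of GAA850 promoter hits where activity marks nonselective or luminescence artifacts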
# GAA850 confirm = confirmation of GAA850 frataxin (FXN) promoter activators. shares compounds with GAA850 FXN act. HEK293 lucGAA850 FXN promoter luciferase reporter, 24 h; 100% = activation by SAHA. activation, % at 6 µM. actives 86% (n = 1,900). AID 588351;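 active means mean activation above a set limit taken from the primary screen, cut at about 8% in these data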;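 further: 0% = DMSO wells and 100% = 10 µM SAHA wells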
# Active calls of the source: *; ? = inconclusive; . = no result shown. Rows were chosen to be rich in hits. Some 3.3% of all compounds tested hit in one or more screens of this group.
SMILES,C2C12 statin,esBAF inh,GAA850 FXN act,Wnt bcat act,MITF act,GAA30 counter,GAA850 confirm
CCOC(=O)C(CC)n1cnc2c(nnn2-c2ccc(F)cc2)c1=O (stereo not given),0.9,0.7,19.0*,0.9,.,2.1,4.0
CNC(=O)CN(c1ccc(C23CC4CC(CC(C4)C2)C3)cc1)S(C)(=O)=O,.,.,7.6*,-1.8,-8.3,26.4*,14.8*
CCOC(=O)c1cc(-c2ccc(OC)cc2)n(CCC(=O)NCCN2CCC(C)CC2)c1C,.,.,17.4*,18.0,12.5,25.9*,15.3*
C=CCC(=O)N1CCC(n2nccc2NC(=O)c2ccc3c(c2)OCO3)CC1,.,.,2.8,-0.4,.,.,.
O=C(N/N=C/c1ccccn1)c1ccc(Cl)cc1,7.7,?,11.8*,20.1,-13.5,-76.6,-20.4
CCOC(=O)NC(=O)CSc1nc(C)cc(C)c1C#N,-4.4,-11.5,8.2*,26.7,13.0,102.8*,29.9*
COCc1c(Br)c(C)[nH]c(=O)c1C#N,-7.4,-5.0,-0.4,-1.3,0.6,.,.
CS(=O)(=O)c1ccc(C(=O)OCc2nnc(-c3ccccc3)o2)cc1[N+](=O)[O-],.,.,8.5*,-2.4,-46.9,-16.8,70.3*
CCCN1C[C@H](C)[C@@H](OC)CN(C)C(=O)c2cc(NC(=O)c3cccc(OC)c3)ccc2OC[C@H]1C,22.7,-0.2,.,.,.,.,.
CN(C)c1ccc(C(=O)/C=C/c2ccc(Br)cc2)cc1,-1.3,20.0,1.7,29.1,33.2,.,.
FC(F)Oc1ccccc1/C=N/n1cnc2ccccc21,.,.,8.0*,?,32.0,95.5*,28.6*
CCC(=O)N/C(N)=N/c1nc2ccccc2o1,.,.,7.8*,10.6,?,113.2*,37.4*
COC(=O)c1ccccc1NC(=O)c1cc(C2CC2)on1,-1.6,17.1,-0.9,6.5,-13.4,.,.
N#Cc1c(N)n(C2CCCCC2)c2nc3ccccc3nc12,-1.3,-4.2,8.1*,.,-14.2,3.8,18.4*
CC(=O)N(C)C[C@@H]1Oc2ncc(C#Cc3ccncc3)cc2C(=O)N([C@H](C)CO)C[C@@H]1C,8.3,-2.9,.,.,.,.,.
COc1ccc(-c2c(C)nn3c(NC4CCCC4)cc(C)nc23)cc1OC,-1.5,12.5,0.6,0.7,-18.3,.,.
Cc1cccc(/C=C/c2nc3ccccc3c(=O)[nH]2)c1,.,.,-2.0,24.3,31.0,.,.
Cc1ccc(OCCOc2cccc(Br)c2)c([N+](=O)[O-])n1,.,.,7.6*,.,103.0*,80.7*,39.6*
Clc1ccc(-c2noc(CSc3nnc(Cc4cccs4)n3-c3ccccc3)n2)cc1,48.2,2.0,15.5*,0.5,-12.2,6.0,4.0
O=S(=O)(N[C@@H]1CC[C@H](CCn2cc(-c3ccccn3)nn2)O[C@@H]1CO)c1cccc(F)c1,-11.1,3.1,.,.,.,.,.
COc1ccc2sc(-c3ccc(SC)cc3)c(C#CC(C)(C)O)c2c1,20.0,23.6,7.8*,-6.4,24.0,37.3*,26.1*
Nc1cccc2nc3ccccc3cc12,44.0,-8.4,18.6*,11.8,-81.9,-13.5,101.3*
O=C(c1cc(F)c(F)cc1Cl)N1CCOCC1,.,-5.8,0.9,7.3,.,.,.
C[C@@H]1CN([C@H](C)CO)C(=O)c2cccc(NS(C)(=O)=O)c2O[C@@H]1CN(C)S(=O)(=O)c1ccccc1,.,0.6,.,.,.,.,.
CN1CCN(C(=O)C[C@@H]2CC[C@H]3[C@@H](COC[C@H](O)CN3C(=O)C3CC3)O2)CC1,5.8,-2.2,.,.,.,.,.
CC(/C=C/c1ccc(OCc2ccccc2)cc1)=N\O,.,.,7.9*,25.6,53.3,117.5*,38.2*
Cc1cccc(C2Nc3ccccc3C(=O)N2c2ccccc2)n1 (stereo not given),37.1,1.5,-1.2,0.0,-9.0,.,.
CCN(CC)CCn1c2ccccc2c2nc3ccc([N+](=O)[O-])cc3cc21,.,.,11.1*,14.5,.,24.0*,28.3*
